TbPYK inhibitor = T. brucei pyruvate kinase inhibition; AID 624173; TbPYK enzyme, Kinase-Glo Plus ATP luminescence, 45 min; Q57TT1; 410,000 compounds, 0.12% hits; Potency, µM (series often up to 76.8 µM), without a hit: at the highest dose activity, negative = inhibition, actives largely listed as inhibitors; also: potency is read from the fitted curve at half-maximal effect; % is scaled to controls: 0 for no effect and ±100 for the full control effect; nearly all actives have a fitted effect of over 50% in size
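Readout: single end-point luminescence (Kinase-Glo Plus, 10 min). Reaction conditions were TbPYK/substrate plus 130 uM ADP, 45 min at RT, pH 7.2 TEA buffer. No-enzyme wells served as controls, and data were normalized before concentration-response fitting.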
Sm TGR inh = inhibitors of Schistosoma mansoni thioredoxin glutathione reductase | purified TGR, DTNB reduction, TNB absorbance 405 nm | Potency, µM (series often up to 114 µM), without a hit: at the top dose activity change, negative = inhibition, hits mostly inhibitors | 360,000 compounds, 3% hits; also: potency is read from the fitted curve at half-maximal effect; % is scaled to controls: 0 for no effect and ±100 for the full control effect; nearly all actives have a fitted effect of over 60% in size
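First, TGR (20 nM dispensed) and NADPH were mixed with compound. Second, a 15 min room-temperature incubation followed. Third, further NADPH and then DTNB were added to start the reaction. Finally, TNB absorbance was monitored kinetically.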
Shiga toxin inh = Shiga toxin inhibition | 290,000 compounds, 9.2% hits | Vero cells, Shiga toxin protein synthesis inhibition reporter | inhibition, % at 38.7 µM; in the data active = inhibition mostly above about 28%, no sharp cut-off; inactive = mostly below about 43%; also: 0% is about no effect
Cycloheximide cs = counter-screen for Shiga toxin inhibitors: cycloheximide protein synthesis inhibition. max response, %. cell reporter, cycloheximide protein synthesis inhibition counterscreen. 300,000 compounds, 12% hits; in the data active = max response mostly above about 13%, no sharp cut-off; inactive = mostly below about 14%; also: read at 38.3 µM for the half of the compounds with a filed dose; 0% is about no effect
LmPK inhibitor = inhibitors of Leishmania mexicana pyruvate kinase. Q27686. purified LmPK, Kinase-Glo ATP luminescence, 1 h. Potency, µM (highest dose often 57.5 µM), for the others: at the top dose activity change, negative = inhibition, most hits filed as inhibitors. 290,000 compounds, 0.37% hits. AID 1721; also: potency is read from the fitted curve at half-maximal effect; % is scaled to controls: 0 for no effect and ±100 for the full control effect
Target sequence (Q27686 whole entry, looked up): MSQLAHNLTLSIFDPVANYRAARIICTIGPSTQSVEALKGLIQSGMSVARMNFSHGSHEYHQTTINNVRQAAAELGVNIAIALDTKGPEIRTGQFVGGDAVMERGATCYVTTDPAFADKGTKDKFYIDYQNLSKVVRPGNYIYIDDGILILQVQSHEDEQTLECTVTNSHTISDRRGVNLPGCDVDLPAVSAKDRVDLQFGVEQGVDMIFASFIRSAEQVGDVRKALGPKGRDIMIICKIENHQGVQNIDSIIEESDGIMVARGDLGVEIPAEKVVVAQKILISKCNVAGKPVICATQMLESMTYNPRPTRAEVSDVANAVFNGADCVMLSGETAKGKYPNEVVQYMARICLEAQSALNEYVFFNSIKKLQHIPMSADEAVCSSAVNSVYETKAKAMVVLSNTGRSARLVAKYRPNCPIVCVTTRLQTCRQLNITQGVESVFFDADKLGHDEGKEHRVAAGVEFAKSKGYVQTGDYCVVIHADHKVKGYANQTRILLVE
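Kinase-Glo luminescence read after 1 h RT reaction of 0.1 nM LmPK with 0.5 mM PEP and 0.1 mM ADP. Activity scaled between uninhibited and enzyme-free controls.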
Giardia FBPA inh = Giardia lamblia aldolase inhibition. A8B2U2. purified Giardia FBPA. Potency, µM (top dose mostly 59.6 µM), inactives show at the top dose activity, negative = inhibition, most hits filed as inhibitors. 290,000 compounds, 0.71% hits. AID 2451; also: potency is read from the fitted curve at half-maximal effect; % is scaled to controls: 0 for no effect and ±100 for the full control effect; nearly all actives have a fitted effect of over 55% in size
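40 nM FBPA preincubated 10 min at RT with compound (up to 57.5 uM final), then substrate plus GAPDH/TPI/NAD/arsenate coupling and diaphorase/resazurin added. Fluorescence read after 20 min at RT, 525/598 nm.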
* marks the source's active call; other numbers are inactive results; [ ] = remark or other dose. The entries come from a sample that favours hits as a whole. Unless noted, calls follow the shape of the dose curve; as a rule, active = well fitted curve in the direction sought with a large enough effect; inconclusive = small, poorly fitted or top-dose-only effect, or another doubt; inactive = no such curve, though single readings can be large; an effect the other way counts as inactive or inconclusive.

What do the screens show for `CCCC(=O)N1CCCC(c2nc(-c3cccc(OC)c3)no2)C1` (stereo not drawn)?
TbPYK inhibitor: -4%; Shiga toxin inh: 77*; Cycloheximide cs: 32*; LmPK inhibitor: -17%; Giardia FBPA inh: 0%

Results for CCOC(=O)Oc1ccc2c(c1)C(C)=CC(C)(C)N2C(=O)OCC ?
TbPYK inhibitor: -2%; Sm TGR inh: 4%; Shiga toxin inh: -4; Cycloheximide cs: -1; LmPK inhibitor: -5%; Giardia FBPA inh: -10%

How did OC[C@H]1O[C@H](OC/C=C/c2ccccc2)[C@H](O)[C@@H](O)[C@@H]1O do in these assays?
TbPYK inhibitor: -10%

What do the screens show for `CC(C)(CNc1ccc([N+](=O)[O-])cc1C#N)N1CCOCC1`?
TbPYK inhibitor: -1%; Sm TGR inh: -1%; Shiga toxin inh: 5; Cycloheximide cs: -1; LmPK inhibitor: -4%; Giardia FBPA inh: 13%

Results for COc1cccc(/C=N/Nc2snc(SC)c2C#N)c1O ?
TbPYK inhibitor: -9%; Sm TGR inh: -3%; Shiga toxin inh: 69*; Cycloheximide cs: 72*; LmPK inhibitor: -13%; Giardia FBPA inh: 2%

How did COc1ccc(/C=N/NC(=O)Cc2cccs2)cc1 do in these assays?
TbPYK inhibitor: 4%; Sm TGR inh: -4%; Shiga toxin inh: 64*; Cycloheximide cs: 62*; LmPK inhibitor: 0%; Giardia FBPA inh: 1%

Results for N/C(CN1CCCC1=O)=N\OC(=O)c1ccc(Cl)cc1 ?
TbPYK inhibitor: 5%; Sm TGR inh: 4%; Shiga toxin inh: -4; Cycloheximide cs: 15*; LmPK inhibitor: -1%; Giardia FBPA inh: 3%

How did CC(=O)c1c(C)[nH]c(C(=O)OCC(=O)N2CCc3ccccc3C2)c1C do in these assays?
TbPYK inhibitor: -4%; Sm TGR inh: -6%

What do the screens show for `C/C(=N\NC(=O)c1sccc1C)c1ccncc1`?
TbPYK inhibitor: -2%; Sm TGR inh: 6%; Shiga toxin inh: 109*; Cycloheximide cs: 44*; LmPK inhibitor: -4%

How did CCN(CC)CCN(C(=O)c1ccc(N2C(=O)CCC2=O)cc1)c1nc2cc3c(cc2s1)OCCO3 do in these assays?
TbPYK inhibitor: -3%; Sm TGR inh: 45µM*; Shiga toxin inh: 28; Cycloheximide cs: 14; LmPK inhibitor: -4%[11.5 µM]; Giardia FBPA inh: -8%

What do the screens show for `COc1cc2cc(CN(CCc3ccccc3C)C(=S)NCCCN(C)C)c(=O)[nH]c2cc1OC`?
TbPYK inhibitor: -7%; Sm TGR inh: 0%; Shiga toxin inh: -14; Cycloheximide cs: -2; LmPK inhibitor: 4%; Giardia FBPA inh: 9%

What do the screens show for `N#C/C(=C\c1ccc(OCC(N)=O)cc1)c1ccccc1`?
TbPYK inhibitor: -5%; Sm TGR inh: -2%; Shiga toxin inh: 88*; Cycloheximide cs: 39*; LmPK inhibitor: -6%; Giardia FBPA inh: 5%

How did O=C1NC(=O)C(=C/C=C/c2coc3ccc(Br)cc3c2=O)C(=O)N1 do in these assays?
Sm TGR inh: 0.79µM*; Shiga toxin inh: 10; Cycloheximide cs: 5; LmPK inhibitor: 12%; Giardia FBPA inh: 2%

Results for CCn1c(-c2c[nH]c3ccccc23)n[nH]c1=S ?
TbPYK inhibitor: inconclusive; Sm TGR inh: -27%; Shiga toxin inh: -3; Cycloheximide cs: -3; LmPK inhibitor: inconclusive; Giardia FBPA inh: 3%

How did N#C/C(=C/c1cccc([N+](=O)[O-])c1)C(=O)Nc1ccccc1O do in these assays?
TbPYK inhibitor: 0%; Sm TGR inh: -6%; Shiga toxin inh: 22; Cycloheximide cs: 13*; LmPK inhibitor: 1%; Giardia FBPA inh: -13%

How did CSCC[C@H](NC(=O)[C@@H]1CSC2c3ccccc3C(=O)N21)C(=O)NCc1ccco1 (stereo partly drawn) do in these assays?
TbPYK inhibitor: -4%; Sm TGR inh: inconclusive; Shiga toxin inh: 27; Cycloheximide cs: 7; LmPK inhibitor: 0%

What do the screens show for `O=C(CSc1nnc(NC(=O)c2ccccc2F)s1)NCC1CCCO1` (stereo not drawn)?
TbPYK inhibitor: -26%; Sm TGR inh: -2%; Shiga toxin inh: 19*; Cycloheximide cs: 17*; LmPK inhibitor: -10%

Results for O=C(c1csnn1)N1CCC2(CCN(Cc3ccccc3)CC2)CC1 ?
TbPYK inhibitor: 2%; Giardia FBPA inh: -14%

Results for Cc1ccc(C(=S)NCS(=O)(=O)c2ccc(C)cc2)cc1 ?
TbPYK inhibitor: 4%; Sm TGR inh: 2.8µM*; Shiga toxin inh: 75; Cycloheximide cs: 19*; LmPK inhibitor: 9%; Giardia FBPA inh: -10%

How did O=C(NNc1ccccc1[N+](=O)[O-])Nc1ccc(F)cc1 do in these assays?
TbPYK inhibitor: 1%; Sm TGR inh: -22%; Shiga toxin inh: 33*; Cycloheximide cs: 13; LmPK inhibitor: 1%; Giardia FBPA inh: -10%

What do the screens show for `C/C(=N\NC(=O)c1cc2ccccc2cc1O)c1cc2ccccc2o1`?
TbPYK inhibitor: -1%; Sm TGR inh: 0%; Shiga toxin inh: 14; Cycloheximide cs: 9; LmPK inhibitor: 6%; Giardia FBPA inh: -19%

How did COc1cc(SC)ccc1C(=O)N(C)Cc1ccccc1 do in these assays?
TbPYK inhibitor: 3%; Sm TGR inh: -1%; Shiga toxin inh: 28; Cycloheximide cs: 22*; LmPK inhibitor: 0%; Giardia FBPA inh: 1%

How did CNc1cc(OC)c(C(=O)N[C@@H]2CCN(Cc3ccccc3)[C@H]2C)cc1Cl do in these assays?
TbPYK inhibitor: 0%; Giardia FBPA inh: -4%

What do the screens show for `COc1ccccc1NS(=O)(=O)c1cc2c(cc1Cl)NC(=O)CO2`?
TbPYK inhibitor: 0%; Sm TGR inh: 2%

What do the screens show for `CC(=O)Nc1ccc2ccccc2c1`?
TbPYK inhibitor: 4%; Sm TGR inh: -8%; Shiga toxin inh: 43; Cycloheximide cs: 29*; LmPK inhibitor: -7%; Giardia FBPA inh: 6%

How did CC(=O)Nc1cccc(C(=O)/C=C/c2ccco2)c1 do in these assays?
TbPYK inhibitor: -15%; Sm TGR inh: 28µM*; Shiga toxin inh: 49*; Cycloheximide cs: 43*; LmPK inhibitor: -1%; Giardia FBPA inh: -7%

How did CCOc1ccc(C2C=C(c3ccccc3)Nc3nnnn32)cc1 (stereo not drawn) do in these assays?
TbPYK inhibitor: 4%; Sm TGR inh: -23%; Shiga toxin inh: 131*; Cycloheximide cs: 58*; LmPK inhibitor: 0%; Giardia FBPA inh: -8%
